This is a sample that favours compounds with a hit; in the whole collection about 4% have one here.
Mtb UGM inh: Mtb UDP-galactopyranose mutase inhibition; P9WIQ1; actives 0.06% (n = 320,000); purified UGM, fluorescence polarization probe displacement; inhibition, % at 10 µM; in the data active = inhibition above about 10%, passing the limit was not always enough
Rv3671c protease: inhibitors of M. tuberculosis serine protease Rv3671c. inhibition, % at 5.96 µM. P9WHR9. actives 0.048% (n = 320,000); in the data active = inhibition above about 38%;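 note: extracellular domain of Rv3671c used as enzyme; 0% = enzyme with DMSO and 100% = no enzyme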
RecA intein inh: Mtb RecA intein splicing inhibition; P9WHJ3; cell-free RecA intein splicing, fluorescence; inhibition, % (test concentration not listed); actives 0.75% (n = 290,000); AID 2221; in the data active = inhibition above about 30%;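 note: 0% = vehicle wells and 100% = reference inhibitor control wells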
GDH-TPI inh: GDH-TPI coupled enzyme inhibition counter-screen. GDH-TPI coupled enzyme counterscreen, NADH absorbance. inhibition, % at 4.8 µM. actives 1.2% (n = 360,000). AID 588335; in the data active = inhibition above about 30%;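 note: 0% = DMSO wells and 100% = wells lacking the enzyme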
Mtb betalactam: beta-lactam sensitization of Mtb H37Rv | M. tuberculosis H37Rv growth with meropenem, percent inhibition | inhibition, % at 25 µM | actives 0.27% (n = 330,000); call rule not given here;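 note: growth measured after seven days incubation then overnight dye step; 0% = bacteria only wells and 100% = bacteria with antibiotic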
Mtb FBA inh: inhibitors of M. tuberculosis fructose-bisphosphate aldolase; P9WQA3; inhibition, % at 1 µM; purified M. tuberculosis FBA, fluorescence read-out; actives 2.3% (n = 360,000); in the data active = inhibition above about 27%;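 note: 0% = vehicle and 100% = reference inhibitor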
Active calls of the source: *; ? = inconclusive; · = not tested or not shown; + = active, no number.

SMILES | Mtb UGM inh | Rv3671c protease | RecA intein inh | GDH-TPI inh | Mtb betalactam | Mtb FBA inh
CCNc1nc(N)c(C(=O)C23CC4CC(CC(C4)C2)C3)s1 | 2 | -2 | -2 | 27 | 0 | -3
CCN(CC)c1ccc(/C=N/NC(=O)C(O)c2ccccc2)cc1 (stereo not drawn) | 1 | -12 | -3 | 15 | 2 | 17
CCCCN(C=O)c1c(CC)nc2c(OCc3ccc(Cl)cc3Cl)cccn12 | · | · | · | -1 | · | -2
Cc1noc(NS(=O)(=O)c2ccc(NC(=O)c3nn(-c4ccc(F)cc4)ccc3=O)cc2)c1C | 2 | -3 | 9 | 32* | 11 | -1
Cc1nc2ccc(NC(=O)[C@H](C)N3C(=O)C4CC=CCC4C3=O)cc2s1 (stereo partly drawn) | 0 | 6 | · | -3 | 0 | 1
O=C(/C=C/c1ccc([N+](=O)[O-])cc1)Nc1cccc(S(=O)(=O)NC2=NCCCCC2)c1 | -2 | 2 | · | 41* | 4 | 3
CN(C)CCCNc1nc(N)c([N+](=O)[O-])c(NCc2ccccc2)n1 | -1 | · | -3 | 41* | -7 | 1
Cc1noc(NS(=O)(=O)c2ccc(N/C=C/C(=O)c3cccnc3)cc2)c1C | 0 | 4 | 0 | 34* | 3 | 0
CCOC(=O)c1c(C)[nH]c(C(=O)N/N=C/c2cccc(OC)c2)c1C | -1 | -9 | 3 | 19 | -1 | 1
COc1ccc(Cn2c(=N)c(C(=O)NCC3CCCO3)cc3c(=O)n4ccccc4nc32)cc1 (stereo not drawn) | 3 | -11 | -12 | 15 | -7 | 9
COc1ccc(/C=C(/NC(=O)c2ccccc2)C(=O)N/N=C/c2ccncc2)cc1 | 3 | -4 | · | 35* | 8 | 2
CCC(C)(C)C1CCC2(CC1)NC(=O)N(CC(=O)N1CCN(c3ccccc3OC)CC1)C2=O (stereo not drawn) | · | · | · | 16 | · | 5
N#Cc1c(N)n(-c2ccc(N)cc2)c2nc3ccccc3nc12 | 0 | -2 | 3 | 0 | 2 | -3
COc1cc(C(=O)N/C(=C\c2cn(C)c3ccccc23)C(=O)NCCN2CCOCC2)cc(OC)c1OC | 3 | -5 | 0 | 41* | 3 | -2
CC1COc2c(N3CCN(C)CC3)c(F)cc3c(=O)c(C(=O)O)cn1c23 (stereo not drawn) | 3 | -13 | -2 | 25 | 100 | 97*
N#CC(C(=S)Nc1ccccc1)c1nc2ccccc2[nH]1 (stereo not drawn) | -1 | 5 | 2 | 62* | 10 | -1
O=C1NC2=C(CCc3ccccc32)C(c2ccccc2)N1 (stereo not drawn) | -1 | -36 | 47* | 2 | 0 | 8
Cc1cc(=O)oc(C)c1C(=O)NCCCN1CCN(c2ccc(F)cc2)CC1 | -4 | 4 | 0 | 40* | -11 | -2
COc1ccc(C(=O)N(CN2CCCC2=O)c2nccs2)cc1OC | 1 | -2 | -2 | 46* | ? | -3
O=C(Nc1ccc(-c2nc3cccnc3s2)cc1)C1CCCO1 (stereo not drawn) | 4 | -7 | -1 | 33* | 3 | +
Cc1cccc(NC(=O)CSc2nc3ccccc3nc2N2CCCC2)c1C | -2 | -5 | 2 | 2 | 10 | 3
O=C1CSC(c2ccccc2)N1Cc1ccccn1 (stereo not drawn) | 1 | · | 1 | 2 | 9 | 2
CC(C)(CNC(=O)c1cccc(NS(=O)(=O)c2ccc(Br)cc2)c1)N1CCOCC1 | 1 | -9 | -2 | -2 | 2 | -1
CCOC(=O)c1ccc(N2C(=O)c3n[nH]c(C)c3C2c2cccnc2)cc1 (stereo not drawn) | -1 | -9 | -3 | 1 | -3 | 1
O=C(O)c1ccc(N/N=C/c2ccc3c(c2)OCO3)cc1 | -2 | 7 | -4 | 33* | 10 | -5
SMILES | Mtb UGM inh | Rv3671c protease | RecA intein inh | GDH-TPI inh | Mtb betalactam | Mtb FBA inh
Cn1c(=NC(=O)c2ccco2)sc2ccccc21 | 3 | -4 | 1 | 34* | -1 | -1
Cc1ccc(-n2c(C)cn(C(=O)c3ccccc3)c2=S)cc1 | -2 | 0 | 5 | 17 | 13 | 2
O=C(/C=C/c1ccco1)Oc1cc(Br)cc(/C=N/NC(=O)c2ccccc2O)c1 | 3 | -10 | -2 | 43* | 1 | 3
COc1cc(/C=N/NC(=S)NCCN2CCOCC2)ccc1O | 1 | 10 | -5 | 48* | 5 | 2
CCc1ccc(C(=O)NNC(=S)Nc2ccc(S(N)(=O)=O)cc2)s1 | 2 | -5 | 63* | 25 | -3 | 3
COc1ccc(C2(c3ccc(OC)cc3)NC(=O)NC2=O)cc1 | 2 | -3 | 1 | 4 | 6 | -6
O=C(Nc1sc(-c2ccccc2)cc1C(=O)O)c1ccccc1 | 0 | 13 | -1 | 35* | 85 | 11
C=CCC(C(=O)NC(C)c1ccccc1)C(=O)NC(C)c1ccccc1 (stereo not drawn) | 0 | 0 | 3 | 5 | -4 | 1
O=C(O)c1cc(NS(=O)(=O)c2cccc3ccccc23)ccc1O | 4 | 8 | 2 | · | · | 0
CCOC(=O)/C(C#N)=C/c1c(N2CCN(c3ccc(OC)cc3)CC2)nc2c(C)cccn2c1=O | -1 | · | -2 | 9 | 36 | 0
CCOC(=O)C1(C)CCCN(C(=O)c2cc(OC)c(OC)c(OC)c2)C1 (stereo not drawn) | · | · | · | 7 | · | 4
Cc1ccccc1N1C(=O)C(Cl)=C(N2CCCCCC2)C1=O | -3 | -11 | 8 | -2 | 7 | -7
